# WRN helicase inh = blocks human WRN helicase; actives 0.46% (n = 360,000); Potency, µM (doses to about 114 µM), for the others: top-dose activity change, negative = inhibition, usual class: inhibitors; Q14191; WRN helicase unwinding, fluorescent forked duplex, kinetic; also: % is scaled to controls: 0 for no effect and ±100 for the full control effect; nearly all actives have a fitted effect of over 55% in size
#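 WRN at 20 nM final was preincubated with compound for 15 min at room temperature; reaction started with 100 nM forked duplex oligonucleotide carrying fluorophore and quencher plus 2 mM ATP (final). Unwinding followed kinetically by red fluorescence (ex 525/em 598 nm).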
# FEN1 inh = blocks human flap endonuclease 1 | actives 0.35% (n = 390,000) | Recombinant FEN1 flap cleavage, fluorescence, 15 min | Potency, µM (titrated, usually from 114 µM), for inactives: top-dose activity change, negative = inhibition, most hits filed as inhibitors | P39748; also: % is scaled to controls: 0 for no effect and ±100 for the full control effect; nearly all actives have a fitted effect of over 65% in size
#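 Read-out was taken twice, immediately and after 15 min, following addition of 50 nM substrate to 10 nM FEN1 that had sat with test compound for 15 min at room temperature. Curves came from a four-parameter Hill model.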
# Pol kappa inh-1 = DNA polymerase kappa (human) inhibition. Q9UBT6. actives 0.53% (n = 400,000). purified Pol kappa, fluorescent DNA synthesis assay, 10 min. Potency, µM (series often up to 107 µM), without a hit: at the top dose activity, negative = inhibition, most hits filed as inhibitors; also: % is scaled to controls: 0 for no effect and ±100 for the full control effect
#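 First, compounds were pin-transferred onto 10 nM Pol kappa. After 15 min at room temperature, substrate was added to 50 nM final. Fluorescence was then measured kinetically at 0 and 10 min.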
# Pol iota inh = blocks human DNA polymerase iota activity; Pol iota fluorescent replication assay, 10 min; actives 1% (n = 390,000); Potency, µM (titrated, usually from 115 µM), without a hit: at the top dose activity, negative = inhibition, most hits filed as inhibitors; Q9UNA4
#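 Fluorescent replication assay read twice, at 0 min and 10 min after adding 50 nM (final) substrate. Enzyme (10 nM) and compounds were first incubated 15 min at room temperature; enzyme-free buffer wells were negative controls.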
# POLB inh = DNA polymerase beta (human) inhibition | Pol beta primer extension/strand displacement, fluorescence kinetic | Potency, µM (doses to about 114 µM), without a hit: top-dose activity change, negative = inhibition, most hits filed as inhibitors | actives 1.3% (n = 340,000) | AID 485314; also: % is scaled to controls: 0 for no effect and ±100 for the full control effect
#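 Reaction started by 50 nM substrate onto compound-treated Pol beta (10 nM, 15 min preincubation, room temperature); plates read at 0 min and 10 min. Normalized concentration-effect data fitted by four-parameter Hill equation.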
# Pol eta inh-1 = blocks human DNA polymerase eta activity. Q9Y253. recombinant Pol eta, fluorescent DNA replication assay. actives 1.2% (n = 390,000). Potency, µM (series often up to 114 µM), inactives show top-dose activity change, negative = inhibition, actives largely listed as inhibitors; also: % is scaled to controls: 0 for no effect and ±100 for the full control effect
# Target sequence (Q9Y253 whole entry, looked up): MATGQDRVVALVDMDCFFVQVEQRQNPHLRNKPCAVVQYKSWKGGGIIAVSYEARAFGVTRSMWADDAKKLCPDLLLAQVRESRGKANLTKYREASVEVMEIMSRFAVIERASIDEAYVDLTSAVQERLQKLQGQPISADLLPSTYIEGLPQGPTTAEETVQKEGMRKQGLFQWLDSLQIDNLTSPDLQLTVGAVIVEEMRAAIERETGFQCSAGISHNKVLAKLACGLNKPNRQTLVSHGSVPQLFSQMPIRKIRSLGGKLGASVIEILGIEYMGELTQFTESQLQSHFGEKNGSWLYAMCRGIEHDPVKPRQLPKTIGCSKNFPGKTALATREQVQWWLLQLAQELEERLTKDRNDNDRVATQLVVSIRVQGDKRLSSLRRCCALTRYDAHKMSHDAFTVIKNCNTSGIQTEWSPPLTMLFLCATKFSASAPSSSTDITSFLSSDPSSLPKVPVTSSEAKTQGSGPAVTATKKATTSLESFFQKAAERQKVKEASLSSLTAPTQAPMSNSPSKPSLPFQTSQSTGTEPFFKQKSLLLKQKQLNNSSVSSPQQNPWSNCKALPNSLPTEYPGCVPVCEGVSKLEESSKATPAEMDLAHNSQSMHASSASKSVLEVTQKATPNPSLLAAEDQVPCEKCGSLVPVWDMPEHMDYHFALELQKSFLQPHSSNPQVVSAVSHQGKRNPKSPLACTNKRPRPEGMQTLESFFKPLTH
#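 Pol eta at 10 nM preincubated with compounds 15 min at room temperature; reaction started with fluorescent substrate (50 nM final) and read kinetically at 0 and 10 min.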
# PGK validate = blocks T. brucei phosphoglycerate kinase; AID 686980; TbPGK coupled GAPDH assay, Kinase-Glo luminescence; actives 79% (n = 500); Potency, µM (titrated, usually from 57.5 µM), inactives show top-dose activity change, negative = inhibition, hits mostly inhibitors; shares compounds with Pol kappa inh-1; also: % is scaled to controls: 0 for no effect and ±100 for the full control effect; nearly all actives have a fitted effect of over 65% in size
# POLI cherry-pick = Human Pol iota inhibitor confirmatory assay. shares compounds with Pol kappa inh-1. Pol iota primer extension, TAMRA/BHQ fluorescence. Potency, µM, hits mostly inhibitors. actives 77% (n = 1,500). AID 720496
# Pol kappa inh-2 = confirmation of human DNA polymerase kappa inhibitors; Potency, µM, most hits filed as inhibitors; shares compounds with Pol eta inh-1; actives 76% (n = 920); purified Pol-kappa, fluorescent strand-displacement substrate
# Pol eta inh-2 = confirmation of human DNA polymerase eta inhibitors. shares compounds with Pol eta inh-1. Pol eta primer extension, TAMRA/BHQ fluorescence, 10 min. Potency, µM, actives largely listed as inhibitors. actives 64% (n = 2,600). AID 720502
# * hit, by the source's call; ? = inconclusive; nt = no result shown; [ ] = another dose, or the depositor's remark. In the library only some 2.4% were active in any assay of this set; here they are far more common. Calls follow the shape of the dose curve; as a rule, active = well fitted curve in the direction sought with a large enough effect; inconclusive = small, poorly fitted or top-dose-only effect, or another doubt; inactive = no such curve, though single readings can be large; an effect the other way counts as inactive or inconclusive. Potency is read from the fitted curve at half-maximal effect.
SMILES,WRN helicase inh,FEN1 inh,Pol kappa inh-1,Pol iota inh,POLB inh,Pol eta inh-1,POLI cherry-pick,Pol eta inh-2,others
O=C(N/N=C/c1cn(Cc2ccccc2)c2ccccc12)c1cc(O)cc(O)c1,-19%[11.6 µM],-14%,?,?,32µM*,45µM*,34*,30*,Pol kappa inh-2=19*
CC(=O)NN1C(=O)/C(=C\c2ccc(O)cc2)SC1=S,-21%,-2%,-2%,?,-5%,-11%,nt,nt,
O=C(COC(=O)c1ccc(O)cc1O)Nc1ncc(Cl)cc1Cl,-4%[11.6 µM],-4%,-17%,-9%,nt,?,nt,?,
Cc1cc(=O)oc2c3c(ccc12)OC/C3=N/N,-14%[11.6 µM],1%,-17%,?,30%,?,42*,30*,Pol kappa inh-2=34*
COc1ccc(NC(=O)N2CCCC3(CCNCC3)C2)cc1,nt,nt,0%[60.1 µM],nt,nt,nt,nt,nt,
CCOC(=O)C1=C(C)N(C[C@@H]2CC[C@@H](Cc3ccc(-c4ccccc4)cc3)O2)C(=O)NC1c1ccc(SCc2ccco2)c([N+](=O)[O-])c1 (some centres not stated),?,-24%,?,?,nt,13µM*,60*,48*,Pol kappa inh-2=17*
COc1ccc2c(c1)c(=O)oc1cc(OCC(=O)N3CCc4ccccc4C3)ccc12,?,-9%,?,?,11µM*,89µM*,34*,76*,PGK validate=3.3µM*;Pol kappa inh-2=8.4*
Cc1cc(C=O)c(C)n1-c1ccc(Cl)c(C(=O)O)c1,?,?,22µM*,5.6µM*,3.2µM*,3.2µM*,11*,6*,PGK validate=12µM*
Nc1nc(Cl)nc2c1ncn2[C@@H]1O[C@H](COP(=O)(O)OP(=O)(O)OP(=O)(O)O)[C@@H](O)[C@H]1O,nt,nt,1%[60.1 µM],nt,nt,nt,nt,nt,
COc1ccc(NC(=O)CN(C)C(=O)c2cccc(-n3cccc3)c2)cc1,45µM*,-12%,45µM*,13µM*,nt,11µM*,30*,67*,
Cc1ccc(NC(=O)CN2C(=O)N/C(=C/c3ccc(C)o3)C2=O)cc1,-13%,0%,-5%,-11%,0%,-2%,nt,nt,
COc1cccc(NC(=O)CCCn2nc(C)c3c(C)n(-c4ccccc4)nc3c2=O)c1,1%,3%,-12%,3%,2%,-18%,nt,nt,
CC(C)CC(NC(=O)c1ccccc1)C(=O)N/N=C/c1ccco1 (configuration not stated),-13%,-1%,?,?,89µM*,14µM*,nt,?,PGK validate=?
O=C(NNC(=O)c1ccccc1Br)c1ccc2nc[nH]c2c1,-24%,-25%,?,?,22µM*,22µM*,?,54*,
N#C/C(=C\c1ccc(-c2ccc(C(=O)O)cc2)o1)C(=O)Nc1ccc(F)cc1,56µM*,45µM*,56µM*,10µM*,?,5.6µM*,27*,27*,
Cc1ccc(Sc2ccc(/C=C3/C(=O)NN(c4ccccc4)C3=O)o2)cc1,-11%[11.6 µM],-5%,?,-96%,?,22µM*,67*,?,Pol kappa inh-2=24*
CCC(C)NC(=O)c1[nH]c2cc(OC)ccc2c1Sc1ccc(C)cc1 (configuration not stated),nt,-17%,-8%,4%,-13%,-2%,nt,nt,

# Compound activity as filed in PubChem.
